pS6 MEF inh: reduces mTORC1 signaling in Tsc2 and p53 null MEF cells; Tsc2-/- p53-/- MEF, phospho-rpS6 immunofluorescence/PI, 24 h; Potency, µM (top dose mostly 38.3 µM), actives largely listed as inhibitors; hit rate 0.78% among 44,000; further: nearly all actives have a fitted effect of over 50% in size
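Cell-based qHTS: Tsc2-/- p53-/- MEF, 24 h cpd, 37 °C; fix/perm, anti-phospho-S6 Alexa-488 + PI; Acumen 488 nm scan; pS6/PI ratio, % positive cells; rapamycin 7.5 nM = inhibition ref; PI count = viability.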
GALC G270D up: raises human GALC G270D mutant activity in cells | Potency, µM (doses to about 57.5 µM), most hits filed as activators | hit rate 0.1% among 45,000 | 145M-Twi-hGALC-G270D cells (Twitcher mouse brain line with human GALC G270D), HMU-beta-Gal fluorescence, 48 h; further: nearly all actives have a fitted effect of over 65% in size
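Fluorescence readout: HMU-β-gal cleavage by mutant GALC (0.1 mM final, citrate/phosphate pH 5.2 with 1 mg/mL taurocholate), stopped with carbonate/bicarbonate plus Triton X-100. Cells: murine Twitcher 145M-Twi expressing human G270D GALC; qHTS for activators.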
SKOV3 invasion: inhibitors of ovarian cancer cell adhesion and invasion in omental model; SKOV3ip1-GFP adhesion/invasion on 3D omental model, fluorescence; Potency, µM (highest dose often 45.8 µM), hits mostly inhibitors; hit rate 0.1% among 46,000; further: nearly all actives have a fitted effect of over 65% in size
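Adhesion/invasion was scored as fixed GFP-labeled SKOV3ip1 cell counts (488/509 nm), normalized to DMSO and tomatine controls. Cancer cells in serum-free medium, with four compound doses (0.36-46 umol/L), sat 2 hr at RT then 16 hr at 37 C on a 48 hr fibroblast/mesothelial/ECM culture.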
S16 viability: cytotoxicity in S16 Pmp22-F2sN Schwann cells. S16 Pmp22-F2sN Schwann cells viability, CellTiter-Glo, 24 h. Potency, µM (top dose mostly 57.5 µM), most hits filed as cytotoxic. hit rate 0.48% among 43,000. AID 1508642; further: nearly all actives have a fitted effect of over 65% in size
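Used to flag compounds lowering reporter output through toxicity, this quantitative HTS measures ATP-based CellTiter-Glo luminescence in S16 Pmp22-F2sN Schwann cells after 24 h compound exposure at 37C.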
PMP22 txn: PMP22 gene transcription modulation; S16 Pmp22-F2sN Schwann cells, FLuc/NLuc coincidence luminescence, 24 h; hit rate 2% among 43,000; Potency, µM (titrated, usually from 57.5 µM), hits mostly inhibitors; active means clear falling dose curves in both reporters; inconclusive means both reporters move, but less clearly or upward; inactive means either reporter flat; the % is the NLuc reporter signal
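Reporter cells (S16 Pmp22-F2sN, 500–1,000 per well) exposed to compounds for 24 h, 37C, 5% CO2; lysis with FLuc read after 10 min, then Stop&Glo and NLuc read after 10 min.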
NLuc saturating: inhibits NanoLuc at saturating substrate, PMP22 counter-screen | hit rate 4% among 690 | Secreted NLuc enzyme (filtered S16 cell medium), Nano-Glo luminescence | Potency, µM (titrated, usually from 57.5 µM), actives largely listed as inhibitors | shares compounds with PMP22 txn
NLuc Km counter: NanoLuc inhibition at Km substrate, PMP22 artifact check. shares compounds with PMP22 txn. secreted NLuc enzyme, coelenterazine luminescence, Km conditions. Potency, µM (highest dose often 57.5 µM), most hits filed as inhibitors. hit rate 5% among 690. AID 1508639
FLuc counter: counter-screen for PMP22 expression modulators: firefly luciferase inhibition; shares compounds with PMP22 txn; purified P. pyralis FLuc, luminescence, 10 min; Potency, µM (titrated, usually from 57.5 µM), usual class: inhibitors; 690 tested, under 10 active
Target sequence (P08659 whole entry, looked up): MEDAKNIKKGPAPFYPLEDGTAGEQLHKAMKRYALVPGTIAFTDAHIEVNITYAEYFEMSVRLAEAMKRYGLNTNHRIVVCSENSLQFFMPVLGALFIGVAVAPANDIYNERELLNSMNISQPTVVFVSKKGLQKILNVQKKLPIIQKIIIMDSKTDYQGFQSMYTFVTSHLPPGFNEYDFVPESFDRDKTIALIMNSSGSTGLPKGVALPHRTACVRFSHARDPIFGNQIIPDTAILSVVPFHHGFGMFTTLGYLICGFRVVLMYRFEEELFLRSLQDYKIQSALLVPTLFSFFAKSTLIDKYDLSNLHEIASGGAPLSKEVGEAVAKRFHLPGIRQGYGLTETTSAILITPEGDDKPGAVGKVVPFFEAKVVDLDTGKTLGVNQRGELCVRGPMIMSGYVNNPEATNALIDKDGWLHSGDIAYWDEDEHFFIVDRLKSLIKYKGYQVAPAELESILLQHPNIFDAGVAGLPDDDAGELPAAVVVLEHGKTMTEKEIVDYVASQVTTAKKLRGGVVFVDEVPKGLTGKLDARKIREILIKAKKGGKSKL
S16 viab conf: confirmation of cytotoxicity in S16 Pmp22-F2sN Schwann cells (luciferase reporters placed in the Pmp22 gene); S16 Schwann cells viability, CellTiter-Glo ATP luminescence, 24 h; AID 1508641; Potency, µM (highest dose often 57.5 µM), most hits filed as cytotoxic; shares compounds with PMP22 txn; hit rate 7% among 690
PMP22 txn cnf: confirmation of modulators of PMP22 gene transcription in S16 cells; shares compounds with PMP22 txn; S16 Schwann cells Pmp22-F2sN, dual luciferase, 24 h; hit rate 22% among 690; Potency, µM (top dose mostly 57.5 µM), hits mostly inhibitors; AID 1508646; active means clear falling dose curves in both reporters; inconclusive means both reporters move, but less clearly or upward; inactive means either reporter flat; the % is the FLuc reporter signal
PMP22 prot conf: rat PMP22 protein level modulation, confirmatory; Potency, µM (highest dose often 27.9 µM), actives largely listed as inhibitors; 95 tested, under 10 active; shares compounds with PMP22 txn; AID 1508647; S16 Schwann cells Pmp22-HiBiT, luminescence, 48 h
Target sequence (P25094 whole entry, looked up): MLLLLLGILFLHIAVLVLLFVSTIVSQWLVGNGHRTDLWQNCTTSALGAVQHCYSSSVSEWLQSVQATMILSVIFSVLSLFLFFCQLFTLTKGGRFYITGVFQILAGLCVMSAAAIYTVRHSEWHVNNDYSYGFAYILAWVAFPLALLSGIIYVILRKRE
Numbers stand for hits. Rows were chosen to be rich in hits. Some 2.6% of all compounds tested hit in one or more screens of this group. Unless noted, the call rests on the fitted dose curve; in most records, active means well fitted curve in the direction sought with a large enough effect; inconclusive means small, poorly fitted or top-dose-only effect, or another doubt; inactive means no such curve, though single readings can be large; an effect the other way counts as inactive or inconclusive.

How did CCCN1CCN(CCCNC(=O)c2cc3c(Cl)nc4ccccc4c3s2)CC1 do in these assays?
pS6 MEF inh: inactive; GALC G270D up: inactive; SKOV3 invasion: inactive; S16 viability: inactive; PMP22 txn: 13µM; NLuc saturating: inactive; NLuc Km counter: inactive; FLuc counter: inactive; S16 viab conf: inconclusive; PMP22 txn cnf: inactive

What do the screens show for `O=C(CCS(=O)(=O)c1cc(Br)cc2c1N(C(=O)C1CC1)CC2)N1CCN(c2cccc(C(F)(F)F)c2)CC1`?
pS6 MEF inh: inactive; GALC G270D up: inactive; SKOV3 invasion: inactive; S16 viability: inconclusive; PMP22 txn: 13µM; NLuc saturating: inactive; NLuc Km counter: inactive; FLuc counter: inactive; S16 viab conf: inactive; PMP22 txn cnf: inactive

What do the screens show for `Cc1ccc(C(N)=O)cc1Nc1nccc(-c2cn(C(C)C)c3cnccc23)n1`?
SKOV3 invasion: inactive

Results for COc1cc(OC)cc(C(=O)Nc2cc(-c3nc4ccccc4[nH]3)ccc2C)c1 ?
pS6 MEF inh: inactive; GALC G270D up: inactive; SKOV3 invasion: inactive; S16 viability: inactive; PMP22 txn: inactive

Results for COc1ccc(NC(=O)c2cc3c(s2)-c2c(C)cccc2OC3)cc1Cl ?
pS6 MEF inh: inactive; GALC G270D up: inactive; SKOV3 invasion: inactive; S16 viability: 28µM; PMP22 txn: 16µM; NLuc saturating: inactive; NLuc Km counter: inactive; FLuc counter: inactive; S16 viab conf: inconclusive; PMP22 txn cnf: inconclusive

Results for COc1cccc(NC(=O)N(Cc2c[nH]c3ccccc23)C2CCCCC2)c1 ?
pS6 MEF inh: inactive; GALC G270D up: inactive; SKOV3 invasion: inactive; S16 viability: inactive; PMP22 txn: inactive

How did Cc1ccc(OCc2ccc(-c3nc(C#N)c(N4CCC(C)CC4)o3)o2)cc1 do in these assays?
pS6 MEF inh: inactive; GALC G270D up: inactive; SKOV3 invasion: inactive; S16 viability: inactive; PMP22 txn: inconclusive

What do the screens show for `O=C(O)CCc1ccc(NCc2cccc(Oc3ccccc3)c2)cc1`?
SKOV3 invasion: inactive

What do the screens show for `CCOC(=O)C1CCN(C(=O)C2CCN(c3nnc(C)c4c(C)n(-c5ccccc5)nc34)CC2)CC1`?
pS6 MEF inh: inactive; GALC G270D up: inactive; SKOV3 invasion: inactive; S16 viability: inactive; PMP22 txn: 14µM; NLuc saturating: inactive; NLuc Km counter: inactive; FLuc counter: inactive; S16 viab conf: inactive; PMP22 txn cnf: inactive

Results for CCOc1cc(CNc2ccc(O)cc2)ccc1OCc1ccc(Cl)cc1 ?
pS6 MEF inh: inconclusive; GALC G270D up: inactive; SKOV3 invasion: inactive; S16 viability: inconclusive; PMP22 txn: 7.8µM; NLuc saturating: 17µM; NLuc Km counter: 19µM; FLuc counter: inconclusive; S16 viab conf: inactive; PMP22 txn cnf: inactive

How did COc1ccc(Nc2nc3c(S(=O)(=O)c4ccccc4)nnn3c3ccc(Cl)cc23)cc1 do in these assays?
pS6 MEF inh: inactive; GALC G270D up: inactive; SKOV3 invasion: inactive; S16 viability: inconclusive; PMP22 txn: 8.9µM; NLuc saturating: inactive; NLuc Km counter: inactive; FLuc counter: inactive; S16 viab conf: inconclusive; PMP22 txn cnf: 14µM; PMP22 prot conf: inconclusive

Results for CCc1nn(CC(=O)N(CC)Cc2ccccc2)c(=O)c2cc3occc3n12 ?
pS6 MEF inh: inactive; GALC G270D up: inactive; SKOV3 invasion: inactive; S16 viability: inactive; PMP22 txn: inconclusive; NLuc saturating: inactive; NLuc Km counter: inconclusive; FLuc counter: inactive; S16 viab conf: inactive; PMP22 txn cnf: inactive

How did OCCN1C[C@H](O)[C@@H](O)[C@H](O)[C@@H]1CO do in these assays?
SKOV3 invasion: inactive

Results for Cc1ccc2c(c1)C(=O)C(=O)N2Cc1ccc(OCCC(C)C)cc1 ?
pS6 MEF inh: inactive; GALC G270D up: inactive; SKOV3 invasion: inconclusive; S16 viability: inactive; PMP22 txn: 4.6µM; NLuc saturating: inactive; NLuc Km counter: inactive; FLuc counter: inactive; S16 viab conf: inactive; PMP22 txn cnf: 12µM

Results for CCOc1ccc(CCNc2ncnc3onc(C)c23)cc1OCC ?
pS6 MEF inh: inconclusive; GALC G270D up: inactive; SKOV3 invasion: inactive; S16 viability: inactive; PMP22 txn: 4.7µM; NLuc saturating: inactive; NLuc Km counter: inactive; FLuc counter: inactive; S16 viab conf: inactive; PMP22 txn cnf: inactive

How did CCOc1cc(C(Nc2cc(C)ccn2)c2ccc3cccnc3c2O)ccc1OC (centres undefined) do in these assays?
pS6 MEF inh: inconclusive; GALC G270D up: inactive; SKOV3 invasion: inactive; S16 viability: inconclusive; PMP22 txn: 10µM; NLuc saturating: inconclusive; NLuc Km counter: 17µM; FLuc counter: inactive; S16 viab conf: inconclusive; PMP22 txn cnf: inconclusive

Results for CC(=O)OCC(=O)[C@@]1(O)[C@H](C)C[C@H]2[C@@H]3C=C(C)C4=Cc5c(cnn5-c5ccccc5)C[C@]4(C)[C@@H]3[C@@H](O)C[C@@]21C ?
SKOV3 invasion: inactive

What do the screens show for `COc1ccc(CC(=O)Nc2sc3c(c2C(=O)Nc2ccc(C)cc2)CCCCC3)cc1`?
pS6 MEF inh: inactive; GALC G270D up: inactive; SKOV3 invasion: inactive; S16 viability: inactive; PMP22 txn: inconclusive

High-throughput results deposited in PubChem by National Center for Advancing Translational Sciences (NCATS).
